# Test results: paper PMC7862700, “An all-to-all approach to the identification of sequence-specific readers for epigenetic DNA modifications on cytosine”
# How the values were obtained:
# Test in all cases: DAPPL (digital affinity profiling via proximity ligation, sequencing); 10 mM Tris-HCl pH 7.5, 50 mM NaCl, 1 mM DTT, 4% glycerol, room temperature, 30 min; GST-TFs on glutathione beads, 16-mer random dsDNA library, 0.1% formaldehyde crosslink after washing; high values mean tight binding
# FLI1 = target: T1, FLI1 (Homo sapiens, UniProt Q01543 1-452); details: protein: recombinant; tags: N-terminal GST; dsDNA, one strand shown
# T1 sequence: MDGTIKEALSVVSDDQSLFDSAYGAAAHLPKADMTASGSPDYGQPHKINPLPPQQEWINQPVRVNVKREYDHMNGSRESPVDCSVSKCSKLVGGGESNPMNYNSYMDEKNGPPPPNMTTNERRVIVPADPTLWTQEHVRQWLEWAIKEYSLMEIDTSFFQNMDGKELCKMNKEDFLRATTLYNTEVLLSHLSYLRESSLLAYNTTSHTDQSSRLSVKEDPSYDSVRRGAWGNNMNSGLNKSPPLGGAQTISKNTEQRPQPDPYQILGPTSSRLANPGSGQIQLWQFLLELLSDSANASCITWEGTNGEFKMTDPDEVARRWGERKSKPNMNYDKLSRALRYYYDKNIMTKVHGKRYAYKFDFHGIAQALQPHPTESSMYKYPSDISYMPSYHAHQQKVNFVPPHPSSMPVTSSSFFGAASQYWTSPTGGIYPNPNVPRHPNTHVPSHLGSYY
# Summary of the method: (§1)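 After expression in yeast as GST fusions, human transcription factors were bound to glutathione beads, DNA-barcoded and mixed with a tag-only sample. The pools were incubated with 200 nmole of a 16-mer random double-stranded DNA library in Tris/NaCl/DTT/glycerol buffer (30 min, room temperature), washed and crosslinked with 0.1% formaldehyde. Proximity ligation with BsaI/T4 ligase ran for 1 h at 37 °C, before PCR amplification and sequencing on an Illumina NextSeq500. Binding signal is a hexamer's read frequency for a factor divided by its frequency for the tag-only sample.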
# ELK1 = target: T2, ELK1 (Homo sapiens, UniProt P19419 1-428); details: protein: recombinant; tags: N-terminal GST; dsDNA, one strand shown
# T2 sequence: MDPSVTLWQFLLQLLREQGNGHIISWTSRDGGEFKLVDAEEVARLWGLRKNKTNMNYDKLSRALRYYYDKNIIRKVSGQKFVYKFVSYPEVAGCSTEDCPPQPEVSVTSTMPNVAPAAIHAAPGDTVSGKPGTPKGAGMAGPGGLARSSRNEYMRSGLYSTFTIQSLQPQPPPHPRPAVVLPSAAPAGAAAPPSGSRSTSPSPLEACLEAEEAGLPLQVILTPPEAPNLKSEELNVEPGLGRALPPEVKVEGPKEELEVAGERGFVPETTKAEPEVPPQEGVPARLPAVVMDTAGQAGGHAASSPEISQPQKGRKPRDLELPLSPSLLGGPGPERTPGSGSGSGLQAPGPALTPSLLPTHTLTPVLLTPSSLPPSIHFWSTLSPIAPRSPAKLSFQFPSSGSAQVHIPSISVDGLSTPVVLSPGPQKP
# Summary of the method: as §1
# GABPA = target: T3, GABPA (Homo sapiens, UniProt Q06546 1-454); details: protein: recombinant; tags: N-terminal GST; dsDNA, one strand shown
# T3 sequence: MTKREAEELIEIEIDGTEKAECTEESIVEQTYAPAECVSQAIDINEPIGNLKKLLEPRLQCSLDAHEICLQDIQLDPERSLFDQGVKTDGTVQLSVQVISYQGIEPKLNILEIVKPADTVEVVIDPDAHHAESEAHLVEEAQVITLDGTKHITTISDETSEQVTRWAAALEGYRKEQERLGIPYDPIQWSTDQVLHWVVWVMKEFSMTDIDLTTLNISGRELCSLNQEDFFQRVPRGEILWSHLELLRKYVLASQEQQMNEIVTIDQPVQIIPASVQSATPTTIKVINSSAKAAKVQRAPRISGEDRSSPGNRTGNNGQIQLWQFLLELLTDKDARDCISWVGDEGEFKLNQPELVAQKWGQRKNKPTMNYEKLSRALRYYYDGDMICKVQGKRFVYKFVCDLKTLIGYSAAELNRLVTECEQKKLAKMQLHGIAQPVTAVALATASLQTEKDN
# Summary of the method: as §1
# ERG = target: T4, ERG (Homo sapiens, UniProt P11308 1-479); details: protein: recombinant; tags: N-terminal GST; dsDNA, one strand shown
# T4 sequence: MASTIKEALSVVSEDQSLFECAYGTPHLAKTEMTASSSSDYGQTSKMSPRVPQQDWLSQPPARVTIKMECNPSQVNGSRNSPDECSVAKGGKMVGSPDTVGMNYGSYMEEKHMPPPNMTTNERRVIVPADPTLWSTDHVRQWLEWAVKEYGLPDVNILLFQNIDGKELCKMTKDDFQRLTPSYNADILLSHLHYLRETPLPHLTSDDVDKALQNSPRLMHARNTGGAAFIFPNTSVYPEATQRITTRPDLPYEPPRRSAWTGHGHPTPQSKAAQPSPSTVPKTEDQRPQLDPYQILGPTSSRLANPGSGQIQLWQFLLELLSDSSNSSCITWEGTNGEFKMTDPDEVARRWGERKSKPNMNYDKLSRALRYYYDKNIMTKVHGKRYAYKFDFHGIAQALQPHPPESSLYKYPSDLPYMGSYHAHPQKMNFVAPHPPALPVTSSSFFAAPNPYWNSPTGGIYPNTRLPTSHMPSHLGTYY
# Summary of the method: as §1
# ELF1 = ELF1 (Homo sapiens, UniProt P32519 1-619); details: protein: recombinant; tags: N-terminal GST; dsDNA, one strand shown
# Summary of the method: as §1
# EHF = target: T5, EHF (Homo sapiens, UniProt Q9NZC4 1-300); details: protein: recombinant; tags: N-terminal GST; dsDNA, one strand shown
# T5 sequence: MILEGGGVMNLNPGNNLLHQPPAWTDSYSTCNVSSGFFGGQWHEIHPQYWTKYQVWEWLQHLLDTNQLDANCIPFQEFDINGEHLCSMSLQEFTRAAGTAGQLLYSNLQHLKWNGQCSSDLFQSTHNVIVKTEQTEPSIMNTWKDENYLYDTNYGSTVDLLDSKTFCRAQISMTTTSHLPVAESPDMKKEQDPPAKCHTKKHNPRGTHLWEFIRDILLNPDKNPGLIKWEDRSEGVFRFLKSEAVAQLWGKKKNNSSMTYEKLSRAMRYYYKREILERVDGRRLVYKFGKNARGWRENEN
# Summary of the method: as §1
# SPI1 = SPI1 (Homo sapiens, UniProt P17947 1-270); details: protein: recombinant; tags: N-terminal GST; dsDNA, one strand shown
# Summary of the method: as §1
# SPIB = SPIB (Homo sapiens, UniProt Q01892 1-262); details: protein: recombinant; tags: N-terminal GST; dsDNA, one strand shown
# Summary of the method: as §1
# ELK3 = target: T6, ELK3 (Homo sapiens, UniProt P41970 1-407); details: protein: recombinant; tags: N-terminal GST; dsDNA, one strand shown
# T6 sequence: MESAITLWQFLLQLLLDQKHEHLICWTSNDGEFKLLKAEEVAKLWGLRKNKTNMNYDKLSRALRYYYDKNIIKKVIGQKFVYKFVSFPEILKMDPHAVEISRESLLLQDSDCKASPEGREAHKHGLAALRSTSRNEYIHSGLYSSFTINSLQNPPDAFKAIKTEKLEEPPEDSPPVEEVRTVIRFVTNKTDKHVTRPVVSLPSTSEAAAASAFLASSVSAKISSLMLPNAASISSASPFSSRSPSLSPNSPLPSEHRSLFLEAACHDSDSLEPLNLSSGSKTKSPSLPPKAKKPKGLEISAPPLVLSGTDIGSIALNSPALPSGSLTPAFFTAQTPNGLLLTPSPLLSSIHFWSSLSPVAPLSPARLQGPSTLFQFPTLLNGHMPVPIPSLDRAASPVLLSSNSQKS
# Summary of the method: as §1
# FEV = target: T7, FEV (Homo sapiens, UniProt Q99581 1-238); details: protein: recombinant; tags: N-terminal GST; dsDNA, one strand shown
# T7 sequence: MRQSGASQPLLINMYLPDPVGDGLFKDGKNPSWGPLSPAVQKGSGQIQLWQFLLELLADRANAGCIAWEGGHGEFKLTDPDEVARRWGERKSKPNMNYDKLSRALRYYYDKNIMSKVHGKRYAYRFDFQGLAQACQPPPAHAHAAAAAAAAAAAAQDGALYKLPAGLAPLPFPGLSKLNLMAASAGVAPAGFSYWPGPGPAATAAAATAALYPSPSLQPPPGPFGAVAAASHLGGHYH
# Summary of the method: as §1
# ETV5 = ETV5 (Homo sapiens, UniProt P41161 1-510); details: protein: recombinant; tags: N-terminal GST; dsDNA, one strand shown
# Summary of the method: as §1
# HSF1 = HSF1 (Homo sapiens, UniProt Q00613 1-529); details: protein: recombinant; tags: N-terminal GST; chain copies: 3; dsDNA, one strand shown
# Summary of the method: as §1
# SPIC = target: T8, SPIC (Homo sapiens, UniProt Q8N5J4 1-248); details: protein: recombinant; tags: N-terminal GST; dsDNA, one strand shown
# T8 sequence: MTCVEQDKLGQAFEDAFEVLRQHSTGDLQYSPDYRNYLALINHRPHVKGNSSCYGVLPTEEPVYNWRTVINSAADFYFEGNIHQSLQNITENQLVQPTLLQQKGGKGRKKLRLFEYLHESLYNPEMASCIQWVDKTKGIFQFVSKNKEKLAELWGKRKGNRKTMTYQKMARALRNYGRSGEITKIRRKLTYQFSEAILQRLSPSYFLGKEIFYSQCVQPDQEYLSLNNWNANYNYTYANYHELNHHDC
# Summary of the method: as §1
# ELF4 = ELF4 (Homo sapiens, UniProt Q99607 1-663); details: protein: recombinant; tags: N-terminal GST; dsDNA, one strand shown
# Summary of the method: as §1
# ELK4 = target: T9, ELK4 (Homo sapiens, UniProt P28324-2 1-405); details: protein: recombinant; tags: N-terminal GST; dsDNA, one strand shown
# T9 sequence: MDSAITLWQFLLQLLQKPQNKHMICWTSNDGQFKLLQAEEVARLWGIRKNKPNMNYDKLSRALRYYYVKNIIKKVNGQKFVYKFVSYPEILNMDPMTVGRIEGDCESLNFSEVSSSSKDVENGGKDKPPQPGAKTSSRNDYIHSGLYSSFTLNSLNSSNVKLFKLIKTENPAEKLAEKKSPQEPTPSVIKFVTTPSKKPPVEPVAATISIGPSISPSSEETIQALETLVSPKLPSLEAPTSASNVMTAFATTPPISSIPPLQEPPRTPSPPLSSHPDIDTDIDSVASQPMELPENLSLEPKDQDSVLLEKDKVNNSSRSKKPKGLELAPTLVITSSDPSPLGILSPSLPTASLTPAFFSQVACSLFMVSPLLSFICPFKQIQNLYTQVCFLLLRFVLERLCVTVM
# Summary of the method: as §1
# ETV2 = target: T10, ETV2 (Homo sapiens, UniProt O00321 1-342); details: protein: recombinant; tags: N-terminal GST; dsDNA, one strand shown
# T10 sequence: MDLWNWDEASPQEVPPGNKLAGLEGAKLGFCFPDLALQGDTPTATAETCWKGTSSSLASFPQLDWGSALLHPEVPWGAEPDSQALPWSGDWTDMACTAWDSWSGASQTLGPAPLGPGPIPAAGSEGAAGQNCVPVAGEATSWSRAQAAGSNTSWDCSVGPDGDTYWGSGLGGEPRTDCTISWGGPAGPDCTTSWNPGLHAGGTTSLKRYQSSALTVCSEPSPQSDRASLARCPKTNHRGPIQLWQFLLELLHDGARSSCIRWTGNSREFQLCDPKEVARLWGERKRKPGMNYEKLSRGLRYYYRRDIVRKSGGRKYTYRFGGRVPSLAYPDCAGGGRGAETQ
# Summary of the method: as §1
# ELF3 = target: T11, ELF3 (Homo sapiens, UniProt P78545 1-371); details: protein: recombinant; tags: N-terminal GST; dsDNA, one strand shown
# T11 sequence: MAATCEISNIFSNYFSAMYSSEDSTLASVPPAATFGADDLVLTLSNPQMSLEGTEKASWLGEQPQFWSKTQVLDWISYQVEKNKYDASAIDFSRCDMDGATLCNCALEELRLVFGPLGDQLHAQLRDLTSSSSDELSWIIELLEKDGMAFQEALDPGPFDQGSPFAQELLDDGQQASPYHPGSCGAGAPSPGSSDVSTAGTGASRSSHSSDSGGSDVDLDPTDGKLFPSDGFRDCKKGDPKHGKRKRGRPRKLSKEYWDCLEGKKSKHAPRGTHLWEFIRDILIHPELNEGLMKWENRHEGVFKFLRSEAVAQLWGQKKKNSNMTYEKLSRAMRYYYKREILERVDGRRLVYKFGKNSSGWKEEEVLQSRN
# Summary of the method: as §1
# ETV1 = ETV1 (Homo sapiens, UniProt P50549 1-477); details: protein: recombinant; tags: N-terminal GST; dsDNA, one strand shown
# Summary of the method: as §1
# Chain of HSF1 (Q00613 whole entry): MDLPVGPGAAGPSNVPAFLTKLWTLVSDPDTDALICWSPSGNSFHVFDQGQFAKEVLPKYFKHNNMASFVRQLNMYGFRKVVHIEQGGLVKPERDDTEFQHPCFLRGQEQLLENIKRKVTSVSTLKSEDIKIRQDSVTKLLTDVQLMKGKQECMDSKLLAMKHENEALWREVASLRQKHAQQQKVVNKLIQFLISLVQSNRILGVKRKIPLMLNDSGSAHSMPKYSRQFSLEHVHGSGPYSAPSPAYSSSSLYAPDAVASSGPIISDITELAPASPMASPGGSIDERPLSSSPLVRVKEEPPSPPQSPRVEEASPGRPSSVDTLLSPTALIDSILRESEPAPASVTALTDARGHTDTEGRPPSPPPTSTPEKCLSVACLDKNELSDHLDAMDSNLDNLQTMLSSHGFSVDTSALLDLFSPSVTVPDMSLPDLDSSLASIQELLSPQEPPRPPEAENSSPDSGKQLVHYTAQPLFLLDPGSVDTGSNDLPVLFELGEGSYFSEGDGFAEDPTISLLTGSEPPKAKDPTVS
# Chain of ELF1 (P32519 whole entry): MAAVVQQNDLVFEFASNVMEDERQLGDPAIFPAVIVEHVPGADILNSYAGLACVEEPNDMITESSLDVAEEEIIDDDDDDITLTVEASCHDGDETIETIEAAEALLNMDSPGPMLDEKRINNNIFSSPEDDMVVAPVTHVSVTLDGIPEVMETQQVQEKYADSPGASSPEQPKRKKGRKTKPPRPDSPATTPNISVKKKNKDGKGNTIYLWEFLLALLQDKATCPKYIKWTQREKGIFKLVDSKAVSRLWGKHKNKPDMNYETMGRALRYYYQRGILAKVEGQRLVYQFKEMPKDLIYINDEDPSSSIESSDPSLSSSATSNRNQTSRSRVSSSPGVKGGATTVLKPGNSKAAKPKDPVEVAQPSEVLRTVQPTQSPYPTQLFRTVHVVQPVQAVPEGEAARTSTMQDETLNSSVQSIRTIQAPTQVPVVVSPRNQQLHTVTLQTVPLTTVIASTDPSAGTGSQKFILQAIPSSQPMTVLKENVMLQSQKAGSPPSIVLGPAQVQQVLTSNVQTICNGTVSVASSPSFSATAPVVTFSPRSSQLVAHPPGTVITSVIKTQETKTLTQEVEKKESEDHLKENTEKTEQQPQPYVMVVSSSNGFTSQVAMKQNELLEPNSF
# Chain of ELF4 (Q99607 whole entry): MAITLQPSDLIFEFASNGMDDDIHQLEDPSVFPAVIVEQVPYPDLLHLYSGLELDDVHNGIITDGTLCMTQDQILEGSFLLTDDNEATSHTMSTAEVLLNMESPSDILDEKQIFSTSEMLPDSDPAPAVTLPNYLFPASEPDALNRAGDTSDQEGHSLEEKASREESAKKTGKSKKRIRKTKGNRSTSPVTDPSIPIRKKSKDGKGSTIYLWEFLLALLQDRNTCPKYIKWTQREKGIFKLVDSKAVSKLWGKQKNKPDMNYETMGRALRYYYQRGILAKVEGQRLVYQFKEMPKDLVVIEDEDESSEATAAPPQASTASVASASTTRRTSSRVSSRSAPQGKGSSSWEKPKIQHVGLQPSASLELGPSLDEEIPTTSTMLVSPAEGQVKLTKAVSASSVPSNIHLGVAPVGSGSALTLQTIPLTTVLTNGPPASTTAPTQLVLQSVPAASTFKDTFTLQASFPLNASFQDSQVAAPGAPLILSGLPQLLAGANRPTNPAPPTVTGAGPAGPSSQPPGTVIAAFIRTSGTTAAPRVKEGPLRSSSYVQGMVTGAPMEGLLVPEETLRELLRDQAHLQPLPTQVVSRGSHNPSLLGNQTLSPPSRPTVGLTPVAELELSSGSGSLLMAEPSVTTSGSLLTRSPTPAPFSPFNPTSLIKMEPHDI
# Chain of ETV1 (P50549 whole entry): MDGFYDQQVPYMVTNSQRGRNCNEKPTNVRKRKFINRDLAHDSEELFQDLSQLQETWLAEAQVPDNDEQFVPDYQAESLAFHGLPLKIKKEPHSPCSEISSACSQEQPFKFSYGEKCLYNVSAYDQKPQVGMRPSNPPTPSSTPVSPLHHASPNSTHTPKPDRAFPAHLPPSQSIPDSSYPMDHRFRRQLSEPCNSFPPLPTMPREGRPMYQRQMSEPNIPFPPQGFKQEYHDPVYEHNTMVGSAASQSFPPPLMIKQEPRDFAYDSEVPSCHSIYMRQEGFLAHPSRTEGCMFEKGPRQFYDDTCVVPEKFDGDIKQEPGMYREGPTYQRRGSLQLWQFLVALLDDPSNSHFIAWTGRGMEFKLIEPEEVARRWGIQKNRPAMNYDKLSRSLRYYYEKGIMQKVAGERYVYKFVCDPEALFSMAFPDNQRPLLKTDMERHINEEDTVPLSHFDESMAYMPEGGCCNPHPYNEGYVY
# Chain of SPIB (Q01892 whole entry): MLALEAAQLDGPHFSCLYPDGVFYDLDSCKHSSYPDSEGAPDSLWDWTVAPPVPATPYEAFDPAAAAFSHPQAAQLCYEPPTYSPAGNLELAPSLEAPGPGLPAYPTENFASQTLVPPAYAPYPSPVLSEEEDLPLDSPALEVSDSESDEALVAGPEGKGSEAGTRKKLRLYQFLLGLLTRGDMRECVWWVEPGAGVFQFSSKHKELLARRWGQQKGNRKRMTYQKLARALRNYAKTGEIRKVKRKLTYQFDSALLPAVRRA
# Chain of ETV5 (P41161 whole entry): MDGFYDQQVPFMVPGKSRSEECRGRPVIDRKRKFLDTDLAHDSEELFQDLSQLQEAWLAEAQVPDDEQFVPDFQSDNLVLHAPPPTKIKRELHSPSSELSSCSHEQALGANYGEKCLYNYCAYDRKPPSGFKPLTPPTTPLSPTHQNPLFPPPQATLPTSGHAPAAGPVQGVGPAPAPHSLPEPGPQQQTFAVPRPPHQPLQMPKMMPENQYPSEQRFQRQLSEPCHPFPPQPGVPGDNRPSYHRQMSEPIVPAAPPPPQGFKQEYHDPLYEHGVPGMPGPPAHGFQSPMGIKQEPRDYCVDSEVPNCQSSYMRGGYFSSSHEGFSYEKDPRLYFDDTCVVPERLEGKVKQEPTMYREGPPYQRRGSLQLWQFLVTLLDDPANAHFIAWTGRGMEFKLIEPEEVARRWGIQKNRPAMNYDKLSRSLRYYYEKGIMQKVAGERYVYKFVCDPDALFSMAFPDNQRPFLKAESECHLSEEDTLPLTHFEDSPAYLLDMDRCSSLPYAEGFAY
sequence,measurement,setting,value
GAAACA,binding signal,FLI1,"1.38 fold enrichment (6-mer frequency, TF over GST control)"
same,binding signal,ELK1,"1.4 fold enrichment (6-mer frequency, TF over GST control)"
same,binding signal,GABPA,"1.22 fold enrichment (6-mer frequency, TF over GST control)"
same,binding signal,ERG,"1.32 fold enrichment (6-mer frequency, TF over GST control)"
same,binding signal,ELF1,"1.35 fold enrichment (6-mer frequency, TF over GST control)"
same,binding signal,EHF,"1.45 fold enrichment (6-mer frequency, TF over GST control)"
same,binding signal,SPI1,"1.3 fold enrichment (6-mer frequency, TF over GST control)"
same,binding signal,SPIB,"1.36 fold enrichment (6-mer frequency, TF over GST control)"
same,binding signal,ELK3,"1.38 fold enrichment (6-mer frequency, TF over GST control)"
same,binding signal,FEV,"1.33 fold enrichment (6-mer frequency, TF over GST control)"
same,binding signal,ETV5,"1.46 fold enrichment (6-mer frequency, TF over GST control)"
same,binding signal,HSF1,"1.22 fold enrichment (6-mer frequency, TF over GST control)"
same,binding signal,SPIC,"1.38 fold enrichment (6-mer frequency, TF over GST control)"
same,binding signal,ELF4,"1.3 fold enrichment (6-mer frequency, TF over GST control)"
same,binding signal,ELK4,"1.22 fold enrichment (6-mer frequency, TF over GST control)"
same,binding signal,ETV2,"1.44 fold enrichment (6-mer frequency, TF over GST control)"
same,binding signal,ELF3,"1.52 fold enrichment (6-mer frequency, TF over GST control)"
same,binding signal,ETV1,"1.26 fold enrichment (6-mer frequency, TF over GST control)"
